Assay outcomes: PubChem BioAssay, National Center for Advancing Translational Sciences (NCATS)
Shown are actives, neighbours in structure and some others; about 19% of the full set was active somewhere.
HT1080NT lethal – kills 2HG-producing HT-1080-NT fibrosarcoma cells; HT-1080-NT fibrosarcoma viability, CellTiter-Glo ATP luminescence, 48 h; Potency, µM (titrated, usually from 46.1 µM), without a hit: top-dose activity, negative = less viability, actives largely listed as cytotoxic; 360,000 tested, 1.6% active;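 further: NT is the 2HG producing partner of a matched IDH1 knockdown line; potency means the concentration at half of the fitted maximal effect; 0% = DMSO-treated cells and -100% = media-only wells without cells; nearly all actives have a fitted effect of over 55% in size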
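Read-out is CellTiter-Glo luminescence after 10 minutes at room temperature, following 48 hours' compound treatment of HT-1080-NT cells (750 cells/well, RPMI, 5% FBS, 37 degrees C).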
IL-1B inflam inh – inflammasome signaling inhibition, IL-1 beta readout | 360,000 tested, 4.7% active | THP-1 LPS/ATP IL-1B secretion, AlphaLISA, 16 h; active compounds read low | activity change, % at 57.5 µM | AID 743279; in the data active means activity change below about -50%; inconclusive means mostly about -30% to -49%
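Secreted IL-1B measured by AlphaLISA bead assay after 16 h compound exposure of THP-1 cells; compounds (final up to 57.5 uM) added 1 h before LPS (250 ng/mL) and ATP (1.25 mM) stimulation; lower signal means less secretion.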
ELG1 DNA repair – blocks ELG1-dependent DNA repair in HEK293T cells. HEK293T ELG1-luciferase reporter, luminescence, 16 h; DNA damage induced by 5-fluorouridine. Potency, µM (doses to about 46.1 µM), for the others: at the highest dose activity change, negative = inhibition, usual class: inhibitors. 330,000 tested, 2.3% active; further: potency means the concentration at half of the fitted maximal effect; nearly all actives have a fitted effect of over 55% in size
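Reporter activity after DNA damage by 5-fluorouridine is monitored. Compound-treated cells incubate 16 hr at 37 °C, then ONE-Glo is added for 30 min before luminescence reading.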
DT40 TDP1 no CPT – qHTS for Inhibitors of human tyrosyl-DNA phosphodiesterase 1 (TDP1): qHTS in cells in absence of CPT; DT40 Tdp1-/- hTDP1 cells, no CPT, ATP luminescence, 48 h; Potency, µM (top dose mostly 46.2 µM), for inactives: top-dose activity change, negative = growth inhibition, hits mostly inhibitors; 420,000 tested, 15% active; AID 686978, 2013; further: potency means the concentration at half of the fitted maximal effect; nearly all actives have a fitted effect of over 55% in size
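Camptothecin absent (DMSO only). Human TDP1-complemented DT40 knockout cells, 400 cells/well, 37 °C for minimum 48 hr; ATP measured via CellTiter-Glo, 30 min dark incubation, luminescence.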
HT1080 IDH1KD tx – kills HT-1080 cells with IDH1 knockdown; HT-1080 IDH1 knockdown viability, ATP luminescence, 48 h; Potency, µM (top dose mostly 46.1 µM), inactives show at the highest dose activity, negative = toxicity, hits mostly cytotoxic; 360,000 tested, 2% active; AID 686971;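 further: potency means the concentration at half of the fitted maximal effect; 0% = DMSO wells and -100% = cell-free medium wells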
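CellTiter-Glo luminescence after 48 h compound exposure at 37 degrees C of IDH1-knockdown HT-1080 cells in 5% FBS RPMI. %Activity scaled between DMSO wells and cell-free media wells, with curves fitted and assigned curve classes.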
DT40 TDP1 CPT – DT40-hTDP1 cell growth loss with CPT | chicken DT40 Tdp1-/-;hTDP1 cells + 20 nM CPT, ATP luminescence, 48 h | Potency, µM (series often up to 46.2 µM), for the others: at the top dose activity change, negative = growth inhibition, hits mostly inhibitors | 420,000 tested, 12% active; further: potency means the concentration at half of the fitted maximal effect; nearly all actives have a fitted effect of over 55% in size
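Chicken DT40 Tdp1-/- cells complemented with human TDP1, 400 cells/well, exposed to compounds plus 20 nM camptothecin for at least 48 h at 37 C; viability read as ATP content by CellTiter-Glo luminescence.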
* marks the source's active call; other numbers are inactive results; [ ] = remark or other dose. Unless noted, the call rests on the fitted dose curve; in most records, active means well fitted curve in the direction sought with a large enough effect; inconclusive means small, poorly fitted or top-dose-only effect, or another doubt; inactive means no such curve, though single readings can be large; an effect the other way counts as inactive or inconclusive. Unless noted, on the % scale 0 is the no-effect control and ±100 the full control effect.

How did CC(NC(=O)c1ccco1)c1nc(-c2ccc(C(C)(C)C)cc2)no1 (stereo unspecified) do in these assays?
HT1080NT lethal: inconclusive; IL-1B inflam inh: 0; ELG1 DNA repair: 6%; DT40 TDP1 no CPT: 21µM*; HT1080 IDH1KD tx: -24%; DT40 TDP1 CPT: 21µM*

What do the screens show for `CN(C)c1ccc(C2C=C(c3ccc(Cl)cc3OC(F)F)Nc3ncnn32)cc1` (stereo unspecified)?
HT1080NT lethal: inconclusive; IL-1B inflam inh: 14; ELG1 DNA repair: inconclusive; DT40 TDP1 no CPT: 18µM*; HT1080 IDH1KD tx: inconclusive; DT40 TDP1 CPT: 9.2µM*

Results for CN(Cc1ccccc1)C(=O)CCn1c(=O)c2cccn2c2cccnc21 ?
HT1080NT lethal: -1%; IL-1B inflam inh: -3; ELG1 DNA repair: 6%; DT40 TDP1 no CPT: -11%; HT1080 IDH1KD tx: -1%; DT40 TDP1 CPT: -17%

How did COc1ccc(/C=C/CN2CCC(C(=O)NC(c3ccc(F)cc3)c3ccc4ccccc4n3)CC2)cc1 (stereo unspecified) do in these assays?
HT1080NT lethal: 16µM*; IL-1B inflam inh: inconclusive; DT40 TDP1 no CPT: 21µM*; HT1080 IDH1KD tx: 10µM*; DT40 TDP1 CPT: 18µM*

Results for N#C/C(=N\Nc1ccc(Cl)cc1)C(=O)c1ccsc1 ?
HT1080NT lethal: inconclusive; ELG1 DNA repair: 2.3µM*; DT40 TDP1 no CPT: 23µM*; HT1080 IDH1KD tx: inconclusive; DT40 TDP1 CPT: 16µM*

Results for CN1CCN(/N=C/c2ccc(N(C)c3ccccc3)cc2)CC1 ?
HT1080NT lethal: -1%; IL-1B inflam inh: 13; ELG1 DNA repair: -3%; DT40 TDP1 no CPT: -12%; HT1080 IDH1KD tx: 14%; DT40 TDP1 CPT: 0%

Results for COc1ccc(CCNc2nc(-c3ccc(O)cc3)cs2)cc1OC ?
HT1080NT lethal: -8%; IL-1B inflam inh: -62*; ELG1 DNA repair: 23µM*; DT40 TDP1 no CPT: 16µM*; HT1080 IDH1KD tx: -10%; DT40 TDP1 CPT: 16µM*

How did C[C@H]1CN([C@@H](C)CO)C(=O)Cc2cc(NC(=O)CCN3CCOCC3)ccc2O[C@@H]1CN(C)Cc1ccc(Oc2ccccc2)cc1 do in these assays?
HT1080NT lethal: -15%; IL-1B inflam inh: -25; ELG1 DNA repair: 0%; DT40 TDP1 no CPT: 23µM*; HT1080 IDH1KD tx: -25%; DT40 TDP1 CPT: 23µM*

What do the screens show for `O=C(NC(=S)NNC(=O)c1ccccc1O)c1cccnc1`?
HT1080NT lethal: -1%; IL-1B inflam inh: 0; ELG1 DNA repair: 5%; DT40 TDP1 no CPT: 21µM*; HT1080 IDH1KD tx: -21%; DT40 TDP1 CPT: inconclusive

What do the screens show for `CN(CC(=O)Nc1ccc(Cl)c(Cl)c1)Cc1nnc(-c2ccc(F)cc2)o1`?
HT1080NT lethal: -15%; IL-1B inflam inh: -58*; ELG1 DNA repair: 2%; DT40 TDP1 no CPT: inconclusive; HT1080 IDH1KD tx: -18%; DT40 TDP1 CPT: inconclusive

How did CCOc1cc(C)nc(N2CCC(C(=O)NCC3CCCO3)CC2)n1 (stereo unspecified) do in these assays?
HT1080NT lethal: 23%; IL-1B inflam inh: 8; DT40 TDP1 no CPT: -19%; HT1080 IDH1KD tx: 19%; DT40 TDP1 CPT: -6%

What do the screens show for `CC1(OC(=O)CCc2ccccc2)C(=O)C=C2C=C(c3ccc(C#N)cc3)N(C(CO)CO)C=C2C1=O` (stereo unspecified)?
HT1080NT lethal: 16%; IL-1B inflam inh: 23; ELG1 DNA repair: 25%; DT40 TDP1 no CPT: 0%; HT1080 IDH1KD tx: 9%; DT40 TDP1 CPT: 9%

What do the screens show for `Cc1ccc(NC(=O)c2cc(Cl)ccc2[N+](=O)[O-])cc1C`?
HT1080NT lethal: 0%; IL-1B inflam inh: -100*; ELG1 DNA repair: -7%; DT40 TDP1 no CPT: 10%; HT1080 IDH1KD tx: 2%; DT40 TDP1 CPT: 6%

How did COc1ccc2c(c1)/C(=N/N1C(=O)c3ccccc3C1=O)C(=O)N2 do in these assays?
ELG1 DNA repair: -18%

What do the screens show for `O=S(=O)(c1ccc(Oc2ccc3c(c2)OCO3)c(S(=O)(=O)N2CCOCC2)c1)N1CCOCC1`?
DT40 TDP1 no CPT: 11µM*; DT40 TDP1 CPT: 0.89µM*

What do the screens show for `Cc1cccc2c(=O)cc(CSc3ccccc3NC(=O)c3cccc(F)c3)[nH]c12`?
DT40 TDP1 no CPT: inconclusive; DT40 TDP1 CPT: -28%

What do the screens show for `COc1cc2nc(N3CCCC(O)C3)c(CNCc3ccccc3C(F)(F)F)cc2c(OC)c1OC` (stereo unspecified)?
DT40 TDP1 no CPT: inconclusive; DT40 TDP1 CPT: 23%[9.04 µM]

What do the screens show for `O=C(O)c1cccnc1SC1CC(=O)N(CCc2ccccc2)C1=O` (stereo unspecified)?
HT1080NT lethal: 0%[9.24 µM]; IL-1B inflam inh: 5; ELG1 DNA repair: 8%; DT40 TDP1 no CPT: -1%; HT1080 IDH1KD tx: 16%; DT40 TDP1 CPT: -10%

What do the screens show for `COCCCNc1ncnc2c1nnn2C`?
DT40 TDP1 no CPT: -5%; DT40 TDP1 CPT: inconclusive

What do the screens show for `Cc1ccc(NC(=O)Cn2c(O)c(N=NC(=O)c3cc4ccccc4cc3O)c3ccccc32)cc1`?
HT1080NT lethal: 21µM*; IL-1B inflam inh: -95*; ELG1 DNA repair: inconclusive; DT40 TDP1 no CPT: 7.3µM*; HT1080 IDH1KD tx: inconclusive; DT40 TDP1 CPT: 7.3µM*

How did Cc1noc(C)c1COc1ccc(C(=O)N2CCN(c3ccccc3O)CC2)cc1 do in these assays?
HT1080NT lethal: 2%; IL-1B inflam inh: -2; ELG1 DNA repair: inconclusive; DT40 TDP1 no CPT: 16µM*; HT1080 IDH1KD tx: -1%; DT40 TDP1 CPT: inconclusive

How did CN(C)c1ccc(/C=C/c2cccc[n+]2[O-])cc1 do in these assays?
HT1080NT lethal: 18%; ELG1 DNA repair: inconclusive; DT40 TDP1 no CPT: 4%; HT1080 IDH1KD tx: 8%; DT40 TDP1 CPT: 2%

Results for CSC[C@H]1CN(c2ccc(Br)cc2)C(=O)[C@@H]1CC(=O)Nc1ccccc1 ?
HT1080NT lethal: 1%; IL-1B inflam inh: -8; DT40 TDP1 no CPT: inconclusive; HT1080 IDH1KD tx: 6%; DT40 TDP1 CPT: -16%

How did CN(C(=O)COC(=O)c1nc(Cl)ccc1Cl)c1ccccc1 do in these assays?
HT1080NT lethal: 1%; IL-1B inflam inh: -2; ELG1 DNA repair: 5%; DT40 TDP1 no CPT: -7%; HT1080 IDH1KD tx: 4%; DT40 TDP1 CPT: 1%

Results for O=C(O)COc1ccc(CCNS(=O)(=O)c2ccccc2)s1 ?
DT40 TDP1 no CPT: -14%; DT40 TDP1 CPT: 3%

What do the screens show for `CC(C)Oc1cccc(C(=O)C2CCCN(C(=O)c3cc(C4CC4)[nH]n3)C2)c1` (stereo unspecified)?
HT1080NT lethal: -3%; IL-1B inflam inh: 27; ELG1 DNA repair: 7%; DT40 TDP1 no CPT: inconclusive; HT1080 IDH1KD tx: 0%; DT40 TDP1 CPT: -23%

How did O=C(CSc1nc2nccnc2c(=O)n1CCc1c[nH]c2ccccc12)Nc1ccccc1 do in these assays?
DT40 TDP1 no CPT: 15µM*; DT40 TDP1 CPT: 21µM*
